PubChem BioAssay AID1159580 (chemical genetic matrix, 2015)
Screen size: about 5,500 compounds; about 2,000 (36%) were called active. Not shown: some 18% with an inconclusive outcome. Cut-off read from the data, not from the text of the source: active = normalized growth mostly below about 0.91 (no sharp cut-off); inconclusive = no clear call, values can overlap the other calls; inactive = mostly above about 0.92. This is one part of the list.

Assay: chemical genetic growth profiling, strain panel (AID 1159580);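 note: tested at 20 µM; growth read once vehicle control cultures reached saturation at 30 °C; 1 = growth at the plate median or of vehicle wells; lower values mean less growth of the strain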
Conditions: growth OD

Measured: normalized growth

CC(=O)NO
inactive: S. cerevisiae deletion strains, locus YJL187C, strain SWE1, hits give low values 0.992 | S. cerevisiae deletion strains, locus YJR043C, strain POL32, hits give low values 1.07 | S. cerevisiae deletion strains, locus YJR066W, strain TOR1, hits give low values 0.993 | S. cerevisiae deletion strains, locus YKL009W, strain mrt4, hits give low values 0.989 | S. cerevisiae deletion strains, locus YKL068W, hits give low values 0.995 | S. cerevisiae deletion strains, locus YKL085W, strain MDH1 (second series), hits give low values 0.994 | S. cerevisiae deletion strains, locus YKL085W, strain MDH1, hits give low values 0.994 | S. cerevisiae deletion strains, locus YKL160W, strain elf1, hits give low values 0.961 | S. cerevisiae deletion strains, locus YKL190W, strain CNB1, hits give low values 1 | S. cerevisiae deletion strains, locus YKR001C, strain vps1, hits give low values 1.02 | S. cerevisiae deletion strains, locus YKR026C, strain gcn3, hits give low values 0.98 | S. cerevisiae deletion strains, locus YKR091W, strain srl3, hits give low values 0.985 | S. cerevisiae deletion strains, locus YLL001W, strain dnm1, hits give low values 0.922 | S. cerevisiae deletion strains, locus YLL026W, hits give low values 0.988 | S. cerevisiae deletion strains, locus YLL041C, strain sdh2, hits give low values 0.988 | S. cerevisiae deletion strains, locus YLR027C, strain aat2, hits give low values 0.981 | S. cerevisiae deletion strains, locus YLR039C, strain RIC1, hits give low values 0.711 | S. cerevisiae deletion strains, locus YLR058C, strain SHM2, hits give low values 0.988 | S. cerevisiae deletion strains, locus YLR102C, strain apc9, hits give low values 0.996 | S. cerevisiae deletion strains, locus YLR113W, strain HOG1, hits give low values 0.973 | S. cerevisiae deletion strains, locus YLR221C, strain rsa3, hits give low values 0.922 | S. cerevisiae deletion strains, locus YLR258W, strain gsy2, hits give low values 0.964 | S. cerevisiae deletion strains, locus YLR262C, strain YPT6 (second series), hits give low values 0.986 | S. cerevisiae deletion strains, locus YLR262C, strain YPT6, hits give low values 0.746 | S. cerevisiae deletion strains, locus YLR268W, strain sec22, hits give low values 0.965 | S. cerevisiae deletion strains, locus YLR320W, strain mms22, hits give low values 0.892 | S. cerevisiae deletion strains, locus YLR330W, strain CHS5, hits give low values 0.996 | S. cerevisiae deletion strains, locus YLR342W, strain FKS1 (second series), hits give low values 0.901 | S. cerevisiae deletion strains, locus YLR342W, strain FKS1, hits give low values 0.98 | S. cerevisiae deletion strains, locus YLR357W, strain rsc2, hits give low values 0.971 | S. cerevisiae deletion strains, locus YLR370C, strain arc18, hits give low values 0.949 | S. cerevisiae deletion strains, locus YLR371W, strain rom2, hits give low values 0.987 | S. cerevisiae deletion strains, locus YLR384C, strain iki3, hits give low values 0.983 | S. cerevisiae deletion strains, locus YLR418C, strain cdc73, hits give low values 0.851 | S. cerevisiae deletion strains, locus YML016C, strain PPZ1, hits give low values 0.993 | S. cerevisiae deletion strains, locus YML032C, strain rad52, hits give low values 0.951 | S. cerevisiae deletion strains, locus YML120C, strain ndi1, hits give low values 0.948 | S. cerevisiae deletion strains, locus YML124C, strain tub3, hits give low values 0.995 | S. cerevisiae deletion strains, locus YMR058W, strain fet3, hits give low values 0.988 | S. cerevisiae deletion strains, locus YMR078C, strain ctf18, hits give low values 0.991 | S. cerevisiae deletion strains, locus YMR125W, strain sto1, hits give low values 0.963 | S. cerevisiae deletion strains, locus YMR129W, hits give low values 0.99 | S. cerevisiae deletion strains, locus YMR205C, strain PFK2, hits give low values 0.951 | S. cerevisiae deletion strains, locus YMR223W, strain ubp8, hits give low values 0.968 | S. cerevisiae deletion strains, locus YMR231W, strain pep5, hits give low values 0.987 | S. cerevisiae deletion strains, locus YMR307W, strain GAS1, hits give low values 1.17 | S. cerevisiae deletion strains, locus YNL067W, strain RPL9B, hits give low values 0.949 | S. cerevisiae deletion strains, locus YNL071W, strain lat1, hits give low values 0.976 | S. cerevisiae deletion strains, locus YNL183C, strain NPR1, hits give low values 0.968 | S. cerevisiae deletion strains, locus YNL209W, strain ssb2, hits give low values 0.985 | S. cerevisiae deletion strains, locus YNL233W, strain BNI4, hits give low values 0.939 | S. cerevisiae deletion strains, locus YNL248C, strain rpa49, hits give low values 0.956 | S. cerevisiae deletion strains, locus YNL250W, strain rad50, hits give low values 0.976 | S. cerevisiae deletion strains, locus YNL271C, strain bni1, hits give low values 0.984 | S. cerevisiae deletion strains, locus YNL298W, strain CLA4, hits give low values 0.993 | S. cerevisiae deletion strains, locus YNL307C, strain MCK1, hits give low values 0.978 | S. cerevisiae deletion strains, locus YNL322C, strain KRE1 (second series), hits give low values 0.957 | S. cerevisiae deletion strains, locus YNR049C, strain mso1, hits give low values 0.977 | S. cerevisiae deletion strains, locus YNR052C, strain pop2, hits give low values 0.97 | S. cerevisiae deletion strains, locus YOL012C, strain htz1 0.899 | S. cerevisiae deletion strains, locus YOL147C, strain pex11, hits give low values 0.992 | S. cerevisiae deletion strains, locus YOR001W, strain rrp6, hits give low values 1.01 | S. cerevisiae deletion strains, locus YOR061W, strain CKA2, hits give low values 1 | S. cerevisiae deletion strains, locus YOR069W, strain VPS5, hits give low values 1.01 | S. cerevisiae deletion strains, locus YOR070C, strain gyp1, hits give low values 0.979 | S. cerevisiae deletion strains, locus YOR080W, strain dia2, hits give low values 0.977 | S. cerevisiae deletion strains, locus YOR083W, strain WHI5, hits give low values 0.962 | S. cerevisiae deletion strains, locus YOR106W, strain vam3, hits give low values 0.975 | S. cerevisiae deletion strains, locus YOR136W, strain idh2, hits give low values 0.989 | S. cerevisiae deletion strains, locus YOR144C, strain elg1, hits give low values 0.996 | S. cerevisiae deletion strains, locus YOR184W, strain ser1, hits give low values 0.974 | S. cerevisiae deletion strains, locus YOR231W, strain MKK1, hits give low values 0.992 | S. cerevisiae deletion strains, locus YOR265W, strain rbl2, hits give low values 0.986 | S. cerevisiae deletion strains, locus YOR270C, strain vph1, hits give low values 0.944 | S. cerevisiae deletion strains, locus YOR290C, strain snf2, hits give low values 0.948 | S. cerevisiae deletion strains, locus YOR316C, strain cot1, hits give low values 0.996 | S. cerevisiae deletion strains, locus YPL051W, strain arl3, hits give low values 0.985 | S. cerevisiae deletion strains, locus YPL078C, strain atp4, hits give low values 0.97 | S. cerevisiae deletion strains, locus YPL106C, strain sse1, hits give low values 0.969 | S. cerevisiae deletion strains, locus YPL240C, strain hsp82, hits give low values 0.983 | S. cerevisiae deletion strains, locus YPL256C, strain CLN2, hits give low values 0.994 | S. cerevisiae deletion strains, locus YPR119W, strain clb2, hits give low values 1 | S. cerevisiae deletion strains, locus YPR141C, strain kar3, hits give low values 1 | S. cerevisiae deletion strains, locus YPR163C, strain tif3, hits give low values 0.984 | S. cerevisiae deletion strains, locus YPR167C, strain met16, hits give low values 0.983 | S. cerevisiae deletion strains, strain wtn01, hits give low values 0.969 | S. cerevisiae strains, strain wild type, hits give low values 0.981
